Several values for one entry are separate records, joined by “and”; a condition that tells them apart may be missing. Equal entries are not always repeated. This is part of a sample that, as a whole, favours compounds with a hit. Of some 79,000 tested, about 15% had one in any assay. More than one record can exist for a structure, and the calls need not agree. Activity calls are given as the source filed them. No stated cut-off is given here; in the data, active means growth inhibition above about 70%; inactive means the rest.

The first test is described as follows: NCI Yeast Anticancer Drug Screen. Data for the sgs1 mgt1 strain (AID 161).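 Further: 0% = growth of cultures given vehicle only.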 Particulars: S. cerevisiae sgs1 mgt1 strain, at 50.0 µM (retest, dose inferred, filed as 5.0), stronger effect = higher value. In outline: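 Inhibition of yeast growth, normalised to vehicle-treated controls, is reported for a strain bearing genetic alterations in DNA damage repair.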
On to `Oc1c(Cl)cc(Cl)cc1Cc1cc(Cl)cc(Cl)c1O`, for which the growth inhibition was 98% (active).

In the case of `COc1cc(OC)c(OC)cc1/C=C\c1ccnc2ccccc12`, the growth inhibition is 88% (active).

Consider `CC(C)C1=CC23CCC4C(C)(C(=O)O)CCCC4(C)C2CC1C1C(=O)OC(=O)C13` (stereo unspecified), for which the growth inhibition is 100% (active).

On to `CN(C)c1nc(N)c(C#N)c(C#N)c1C#N`, for which the growth inhibition is 61% (inactive).

With `C/C(=N\NC(=S)N1CCN(c2ccccn2)CC1)c1nccs1`, the growth inhibition was 99% (active).

On to `CCCCCCCCCCCCCCCCCCOCC(COP(=O)([O-])OCC[N+](C)(C)C)OC` (stereo unspecified), for which the growth inhibition is -14% (inactive).

`COc1ccc2nc(C)cc(NCCCCCCCCCNc3cc(C)nc4ccc(OC)cc34)c2c1`: the growth inhibition is 96% (active).

Consider `CC1CC[P+](c2ccccc2)(c2ccccc2)c2c1ccc1ccccc21` (stereo unspecified), for which the growth inhibition was 98% (active).

In the case of `CC(C)C1=C(O)C2=C(C(=O)C1=O)C1(C)CCCC(C)(C)C1CC2O` (stereo unspecified), the growth inhibition was 98% (active).

As for `CC(=O)[O-].[O-]c1c(Cl)cc(Cl)cc1/C=N/Nc1ccccn1.[Zn+2]`, the growth inhibition was 96% (active).

As to `O=C(c1ccccc1)C(c1ccccc1)C(O)c1ccc([N+](=O)[O-])cc1` (stereo unspecified), the growth inhibition is 94% (active) and 99% (active).

`Clc1nc(Cl)c(Cl)c(Cl)n1`: the growth inhibition is 98% (active).

`COc1cccc2c1C(=O)c1c(O)c3c(c(O)c1C2=O)C[C@@](O)(C(C)=O)C[C@@H]3OC1CC(N(C)C)C(O)C(C)O1` (stereo partly specified): the growth inhibition is 99% (active).

Regarding `CN1C(c2ccccc2)CC(=NOCc2ccccc2)CC1c1ccccc1` (stereo unspecified), the growth inhibition was 97% (active).

With `Cc1ccc(NCCN(C)C)c2c(=O)c3cc(O)ccc3sc12`, the growth inhibition is 99% (active).

Consider `N#CC1(C2SCCS2=O)C2=C(C(=O)c3ccccc3C2=O)N2CCCC21` (stereo unspecified), for which the growth inhibition is 67% (inactive).

In the case of `CCN(CC)CCC(=O)/C=C/c1ccccc1`, the growth inhibition was 100% (active).

Take `CC1(O)Cc2c(O)c3c(c(O)c2CC1O)C(=O)C=CC3=O` (stereo unspecified): the growth inhibition is 43% (inactive).

Consider `Cc1ccc2c(c1)C1(C)OC(C=CC1=O)O2` (stereo unspecified), for which the growth inhibition was 100% (active).

On to `Fc1cccc(CSC(=S)Nc2ccc(F)c(F)c2)c1`, for which the growth inhibition was 99% (active).

As to `CCN(CCO)CCNc1ccc(C)c2sc3ccccc3c(=O)c12`, the growth inhibition is 98% (active).

In the case of `Cc1n(-c2ccccc2)c2c([n+]1Cc1ccc([N+](=O)[O-])cc1)C(=O)c1ccccc1C2=O`, the growth inhibition is 98% (active).

`CC(=O)OC1COC(n2c(N)c(C#N)c(-c3ccccc3)c(C#N)c2=S)C(OC(C)=O)C1OC(C)=O` (stereo unspecified): the growth inhibition is 16% (inactive) and 48% (inactive).

On to `O=c1[nH]c2cc([N+](=O)[O-])ccc2nc1/C=C(\O)c1ccc([N+](=O)[O-])cc1`, for which the growth inhibition was 85% (active).

`Cc1n(Cc2ccccc2)c2c([n+]1C)C(=O)c1ccccc1C2=O`: the growth inhibition was 98% (active).

Turning to `CS(=O)(=O)OCCN(CCOS(C)(=O)=O)c1ccc(C=Nc2ccc(-c3csc(Cc4ccccc4)n3)cc2)c(Cl)c1`, the growth inhibition was 83% (active).

Regarding `CCCCCCCCCCS(=O)CC(CO)NC(=O)/C=C/c1c(C)[nH]c(=O)[nH]c1=O` (stereo unspecified), the growth inhibition was 98% (active).

Turning to `C/C(=N\O)c1cc(Br)cc([N+](=O)[O-])c1O`, the growth inhibition was 27% (inactive).

Take `COc1cc2c(c(OC)c1OC)-c1ccc(SC)c(=O)cc1C(NC(=O)c1ccccc1)CC2` (stereo unspecified): the growth inhibition is 81% (active).

As for `COc1cccc2c1C(=O)c1c(O)c3c(c(O)c1C2=O)C[C@@](O)(C(C)=O)C[C@@H]3OC1CC(O)C(O)C(C)O1` (stereo partly specified), the growth inhibition was 94% (active).

For `CCCCCCCc1c(Cl)nc(Cl)nc1Cl`, the growth inhibition was 96% (active).

For the compound `O=C1/C(=C/c2ccc(Cl)cc2)CNC/C1=C\c1ccc(Cl)cc1`, the growth inhibition is 88% (active) and 91% (active).

In the case of `O=C1C(Cl)=C(N2CCN(C3=C(Cl)C(=O)c4ccccc4C3=O)CC2)C(=O)c2ccccc21`, the growth inhibition was 99% (active).

`O=C1c2ccccc2-n2c1nc1ccccc1c2=O`: the growth inhibition is 39% (inactive).

As to `Nc1ccc(Cn2ccc3c4c(N)nc(N)nc4ccc32)cc1`, the growth inhibition was 88% (active).

Regarding `Nc1nc(N)c2c(Cl)c(CNc3ccc(Cl)c(Cl)c3)ccc2n1`, the growth inhibition is 98% (active).

For `Cc1cc(NCCCCCCCNc2cc(C)nc3cc([N+](=O)[O-])ccc23)c2ccc([N+](=O)[O-])cc2n1`, the growth inhibition was 90% (active).

On to `CCCCCCCCCCCCCCCCCC(=O)NCCO`, for which the growth inhibition was -4% (inactive).

The test is the same for the next values; noted with them: S. cerevisiae sgs1 mgt1 strain, at 50.0 µM, stronger effect = higher value.
`Oc1c(Cl)cc(Cl)cc1Cc1cc(Cl)cc(Cl)c1O`: the growth inhibition was 98.1% (active) and 99.4% (active).

As to `COc1cc(OC)c(OC)cc1/C=C\c1ccnc2ccccc12`, the growth inhibition is 88.4% (active).

As for `CC(C)C1=CC23CCC4C(C)(C(=O)O)CCCC4(C)C2CC1C1C(=O)OC(=O)C13` (stereo unspecified), the growth inhibition is 99.6% (active) and 49.5% (inactive).

`CN(C)c1nc(N)c(C#N)c(C#N)c1C#N`: the growth inhibition was 80.8% (active).

`C/C(=N\NC(=S)N1CCN(c2ccccn2)CC1)c1nccs1`: the growth inhibition is 90.8% (active).

For `CCCCCCCCCCCCCCCCCCOCC(COP(=O)([O-])OCC[N+](C)(C)C)OC` (stereo unspecified), the growth inhibition is 91.5% (active) and -31.4% (inactive).

`COc1ccc2nc(C)cc(NCCCCCCCCCNc3cc(C)nc4ccc(OC)cc34)c2c1`: the growth inhibition was 80.8% (active).

Regarding `CC1CC[P+](c2ccccc2)(c2ccccc2)c2c1ccc1ccccc21` (stereo unspecified), the growth inhibition is 91.2% (active).

For `CC(C)C1=C(O)C2=C(C(=O)C1=O)C1(C)CCCC(C)(C)C1CC2O` (stereo unspecified), the growth inhibition was 45% (inactive) and 39.5% (inactive).

Take `CC(=O)[O-].[O-]c1c(Cl)cc(Cl)cc1/C=N/Nc1ccccn1.[Zn+2]`: the growth inhibition was 98.1% (active).

Take `O=C(c1ccccc1)C(c1ccccc1)C(O)c1ccc([N+](=O)[O-])cc1` (stereo unspecified): the growth inhibition was 97.1% (active) and 98.8% (active).

Turning to `Clc1nc(Cl)c(Cl)c(Cl)n1`, the growth inhibition was 8.65% (inactive).

As to `COc1cccc2c1C(=O)c1c(O)c3c(c(O)c1C2=O)C[C@@](O)(C(C)=O)C[C@@H]3OC1CC(N(C)C)C(O)C(C)O1` (stereo partly specified), the growth inhibition is 90.8% (active).

`CN1C(c2ccccc2)CC(=NOCc2ccccc2)CC1c1ccccc1` (stereo unspecified): the growth inhibition was 88.8% (active).

With `Cc1ccc(NCCN(C)C)c2c(=O)c3cc(O)ccc3sc12`, the growth inhibition is 91.2% (active).

In the case of `N#CC1(C2SCCS2=O)C2=C(C(=O)c3ccccc3C2=O)N2CCCC21` (stereo unspecified), the growth inhibition is 83.8% (active).

Regarding `CCN(CC)CCC(=O)/C=C/c1ccccc1`, the growth inhibition is 99.5% (active) and 28.6% (inactive).

Regarding `CC1(O)Cc2c(O)c3c(c(O)c2CC1O)C(=O)C=CC3=O` (stereo unspecified), the growth inhibition is 26.5% (inactive).

As to `Cc1ccc2c(c1)C1(C)OC(C=CC1=O)O2` (stereo unspecified), the growth inhibition was 91% (active).

In the case of `Fc1cccc(CSC(=S)Nc2ccc(F)c(F)c2)c1`, the growth inhibition is 99.7% (active).

For the compound `CCN(CCO)CCNc1ccc(C)c2sc3ccccc3c(=O)c12`, the growth inhibition was 91.8% (active).

For the compound `Cc1n(-c2ccccc2)c2c([n+]1Cc1ccc([N+](=O)[O-])cc1)C(=O)c1ccccc1C2=O`, the growth inhibition was 88.5% (active).

On to `CC(=O)OC1COC(n2c(N)c(C#N)c(-c3ccccc3)c(C#N)c2=S)C(OC(C)=O)C1OC(C)=O` (stereo unspecified), for which the growth inhibition is 73.2% (active) and 65% (inactive).

As to `O=c1[nH]c2cc([N+](=O)[O-])ccc2nc1/C=C(\O)c1ccc([N+](=O)[O-])cc1`, the growth inhibition is 82.1% (active) and -3.95% (inactive).

For the compound `Cc1n(Cc2ccccc2)c2c([n+]1C)C(=O)c1ccccc1C2=O`, the growth inhibition was 91.2% (active).

As for `CS(=O)(=O)OCCN(CCOS(C)(=O)=O)c1ccc(C=Nc2ccc(-c3csc(Cc4ccccc4)n3)cc2)c(Cl)c1`, the growth inhibition is 71% (active).

As to `CCCCCCCCCCS(=O)CC(CO)NC(=O)/C=C/c1c(C)[nH]c(=O)[nH]c1=O` (stereo unspecified), the growth inhibition was 88.7% (active).

For `C/C(=N\O)c1cc(Br)cc([N+](=O)[O-])c1O`, the growth inhibition is 4.95% (inactive).

On to `COc1cc2c(c(OC)c1OC)-c1ccc(SC)c(=O)cc1C(NC(=O)c1ccccc1)CC2` (stereo unspecified), for which the growth inhibition is 83.5% (active).

As to `COc1cccc2c1C(=O)c1c(O)c3c(c(O)c1C2=O)C[C@@](O)(C(C)=O)C[C@@H]3OC1CC(O)C(O)C(C)O1` (stereo partly specified), the growth inhibition is 85.2% (active).

With `CCCCCCCc1c(Cl)nc(Cl)nc1Cl`, the growth inhibition is 87% (active).

For `O=C1/C(=C/c2ccc(Cl)cc2)CNC/C1=C\c1ccc(Cl)cc1`, the growth inhibition is 87.2% (active) and 86.7% (active).

Consider `O=C1C(Cl)=C(N2CCN(C3=C(Cl)C(=O)c4ccccc4C3=O)CC2)C(=O)c2ccccc21`, for which the growth inhibition was 88.7% (active).

For `O=C1c2ccccc2-n2c1nc1ccccc1c2=O`, the growth inhibition was 29.2% (inactive).

Consider `Nc1ccc(Cn2ccc3c4c(N)nc(N)nc4ccc32)cc1`, for which the growth inhibition was 72.7% (active).

As for `Nc1nc(N)c2c(Cl)c(CNc3ccc(Cl)c(Cl)c3)ccc2n1`, the growth inhibition was 90.8% (active).

Consider `Cc1cc(NCCCCCCCNc2cc(C)nc3cc([N+](=O)[O-])ccc23)c2ccc([N+](=O)[O-])cc2n1`, for which the growth inhibition was 72.2% (active).

Turning to `CCCCCCCCCCCCCCCCCC(=O)NCCO`, the growth inhibition is -20.2% (inactive) and -8.5% (inactive).

These data come from PubChem BioAssay (NCI).
